Rows were chosen to be rich in hits. Some 4.1% of all compounds tested hit in one or more screens of this group.
CHT inh = inhibitors of human choline transporter CHT; Q9GZV3; CHT-expressing cells, membrane potential dye, choline response; hits give low values; B-score at 10 µM; 0.86% of 310,000 active; AID 488975;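 active = B-score over 3 SD under the library average, and starting fluorescence ratio not unusually high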;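 also: choline stimulus applied at its EC90 after an EC20 pre-addition; B-score computed on integrated fluorescence ratio after choline addition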
MEKK2 WT-MEK5 = raises or lowers MEK5 binding to wildtype human MEKK2 PB1 domain; AID 1531; binding response (% of control), % at 10 µM; bead flow cytometry, Alexa488-MEK5 binding to MEKK2 WT; actives lie on both sides; 1.1% of 290,000 active; in the data active = binding response below about 67% or above about 130%
MEKK2 mut-MEK5 = signal of MEK5 binding to mutant human MEKK2 PB1 domain; 0.35% of 290,000 active; AID 1530; bead flow cytometry, Alexa488-MEK5 binding to MEKK2 mutant; percent response, % at 10 µM; in the data active = percent response above about 24%, passing the limit was not always enough
CHT PAM = allosteric activators of human choline transporter CHT. Q9GZV3. CHT-expressing cells, membrane potential dye, choline EC20; hits give high values; LV-AA mutant CHT in HEK293 cells. B-score at 10 µM. 0.49% of 310,000 active. AID 488977;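 active = initial fluorescence not abnormally high and integrated response B-score, plate-corrected, over 3 SD above library mean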
SUMO Mot1 rescue = inhibitors of SUMOylation pathway: yeast Mot1-301 growth rescue | growth rescue, % at 18.8 µM | 1% of 320,000 active | AID 2716 | S. cerevisiae Mot1-301 growth rescue, ATP luminescence, 38.5C; percent above DMSO median, 100 means doubled;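 active = every valid replicate shows activation above 250% relative to neutral control wells; inactive = the rest, any valid replicate at or below 250%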
MEKK3 PB1 HTS = modulators (inhibitors or enhancers) of MEK5 binding to human MEKK3 PB1 domain; Q99759; bead-based flow cytometry, Alexa488-MEK5 binding to MEKK3; actives lie on both sides; 0 = blocked by unlabeled MEK5, 100 = vehicle; AID 1529; binding response (% of control), % at 10 µM; 1.4% of 290,000 active;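 active = binding response more than 3 SD above or below the average of its plate-row segment, actives on both sides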;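 also: Alexa488 bead fluorescence after subtracting the streptavidin-only scavenger bead signal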
Target sequence (Q99759 whole entry, looked up, the tested form may be a part): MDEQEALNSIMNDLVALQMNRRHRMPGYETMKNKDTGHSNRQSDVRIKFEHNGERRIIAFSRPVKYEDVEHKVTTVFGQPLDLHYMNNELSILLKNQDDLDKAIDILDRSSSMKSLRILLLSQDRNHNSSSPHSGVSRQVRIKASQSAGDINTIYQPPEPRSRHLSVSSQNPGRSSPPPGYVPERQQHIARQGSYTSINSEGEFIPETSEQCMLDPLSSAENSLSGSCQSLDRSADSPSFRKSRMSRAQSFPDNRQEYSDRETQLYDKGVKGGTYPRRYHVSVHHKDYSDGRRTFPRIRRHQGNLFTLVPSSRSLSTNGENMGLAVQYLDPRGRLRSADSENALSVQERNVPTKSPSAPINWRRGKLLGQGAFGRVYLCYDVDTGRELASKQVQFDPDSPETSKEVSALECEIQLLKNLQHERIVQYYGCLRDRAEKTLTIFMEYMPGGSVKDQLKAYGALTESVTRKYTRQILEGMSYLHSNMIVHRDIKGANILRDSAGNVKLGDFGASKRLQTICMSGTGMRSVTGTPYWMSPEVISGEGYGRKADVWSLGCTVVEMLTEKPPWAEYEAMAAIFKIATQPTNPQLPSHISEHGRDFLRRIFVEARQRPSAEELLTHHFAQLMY
MEKK2wt confirm = raises or lowers MEK5 binding to wildtype human MEKK2, retest. shares compounds with MEKK3 PB1 HTS. bead flow cytometry, Alexa488-MEK5 binding to MEKK2 WT; actives lie on both sides. binding response (% of control), % at 10 µM. 2.4% of 5,900 active. AID 1892; in the data active = binding response below about 16% or above about 210%; inactive = in between
MEKK2mut confirm = signal of MEK5 binding to mutant human MEKK2, retest. shares compounds with MEKK3 PB1 HTS. bead flow cytometry, Alexa488-MEK5 binding to MEKK2 mutant. percent response, % at 10 µM. 2% of 5,900 active; in the data active = percent response mostly above about 71%, no sharp cut-off; inactive = mostly below about 38%;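 also: higher means compound restores mutant binding toward wildtype level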
MEKK3 confirm = MEKK3-MEK5 PB1 inhibition, single concentration confirmation; shares compounds with MEKK3 PB1 HTS; bead flow cytometry, Alexa488-MEK5 binding to MEKK3; hits give low values; 1.8% of 5,900 active; AID 1894; binding response (% of control), % at 10 µM;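 active = binding response below 72% of control, or above a set upper limit, though filed actives all read lower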;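 also: lower values mean stronger disruption of MEK5 binding to MEKK3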
Hits are given with their value; – = inactive; · = not tested or not shown; [ ] = another dose, or the depositor's remark.

SMILES | CHT inh | MEKK2 WT-MEK5 | MEKK2 mut-MEK5 | CHT PAM | SUMO Mot1 rescue | MEKK3 PB1 HTS | MEKK2wt confirm | MEKK2mut confirm | MEKK3 confirm
Cc1onc(-c2ccccc2)c1C(=O)Nc1sc2c(c1C(N)=O)CCC2 | – | 2.0[inhibitor] | – | – | – | 2.0[inhibitor] | – | – | –
COc1ccc(Cl)cc1NC(=O)CN(C)C(=O)c1cccc2cccnc12 | · | · | · | · | – | · | · | · | ·
CCN(CC)c1ccc(/C=c2/sc3nnc(-c4ccccc4C)n3c2=O)cc1 | – | · | 318 | – | – | – | – | – | –
O=C(NNc1ccc(Cl)cc1)c1sccc1Cl | – | – | – | – | – | – | · | · | ·
Cc1ccc(C)c(NC(=O)c2cc(-c3ccccc3)nn2-c2ccccc2)c1 | – | – | – | – | – | 60.0[inhibitor] | – | – | –
CCc1ccc(OCC(=O)NC(=S)Nc2ccc(F)cc2)c(Br)c1 | – | – | – | – | – | 53.0[inhibitor] | – | – | –
CC(C)c1ccccc1NC(=S)NC1CCN(Cc2ccccc2)CC1 | – | 138.0 | – | – | – | – | – | – | –
O=[N+]([O-])c1cc(CN2CCCC2)ccc1Sc1ccc(Cl)cc1 | – | 149 | – | – | – | – | – | – | –
CC1c2ccccc2N(NC(=O)Cc2ccccc2)C1C (centres undefined) | – | – | – | – | – | 135 | – | – | –
Nc1nc(Nc2ccccc2)nc(NCc2ccco2)c1[N+](=O)[O-] | – | – | – | – | – | – | · | · | ·
COc1ccc(S(=O)(=O)NCC(=O)N(CC(=O)NCC2CCCO2)Cc2ccc(F)cc2)cc1 (centres undefined) | – | – | – | – | – | – | · | · | ·
Cc1csc(SCc2ccccc2C(=O)O)n1 | – | 3.0[inhibitor] | – | – | – | 3.0[inhibitor] | – | – | –
COc1cccc(NC(=O)c2ccco2)c1 | – | 1.0[inhibitor] | – | – | – | 1.0[inhibitor] | – | – | –
O=C(CSc1nnc(CNc2ccc(F)cc2)o1)OC1CCCCC1 | – | 2.0[inhibitor] | – | – | – | 2.0[inhibitor] | – | – | –
CC(C)(C)OC(=O)NC1CCN(S(=O)(=O)c2ccc3c(c2)OCCO3)CC1 | – | – | – | – | · | – | · | · | ·
CN(C)c1ccc(C(C(=O)NC2CCCCC2)N(Cc2ccco2)C(=O)c2snc(C(N)=O)c2N)cc1 (centres undefined) | – | – | – | – | – | – | · | · | ·
CC1(C)CC(=O)C2=C(C1)Nc1ncnn1C2c1cccs1 (centres undefined) | – | – | – | – | – | 145.0 | – | – | –
O=c1[nH]nc(CNc2ccc(OC(F)(F)F)cc2)c2ccccc12 | – | – | – | – | – | 39[inhibitor] | – | – | –
Cc1ccc(Nc2nc(N)c3ccccc3n2)cc1Cl | – | 152 | – | – | – | – | – | – | –
CCC(=O)Nc1nc2nc(-c3ccccc3)cc(-c3ccccc3)n2n1 | – | · | · | – | – | · | · | · | ·
O=C(CSc1n[nH]c(=O)n1Cc1ccco1)Nc1ccccc1 | – | – | – | – | – | 128 | – | – | –
CCN(CCNC(=O)C1CCN(Cc2nc(-c3ccc(Cl)cc3)oc2C)CC1)c1ccccc1 | – | 163.0 | – | – | – | – | – | – | –
COc1cc(/C=N/NC(=O)CCC(=O)Nc2ccc(F)cc2)ccc1O | – | – | – | – | – | – | · | · | ·
CN(CC1CCOCC1)C(=O)CC1C(=O)NCCN1Cc1cccc(C(F)(F)F)c1 (centres undefined) | · | – | – | · | · | – | · | · | ·
Cc1cc(C)c(C(=O)CN2C(=O)C(=O)N(C3CCCC3)C2=O)cc1C | · | · | · | · | – | · | · | · | ·
SMILES | CHT inh | MEKK2 WT-MEK5 | MEKK2 mut-MEK5 | CHT PAM | SUMO Mot1 rescue | MEKK3 PB1 HTS | MEKK2wt confirm | MEKK2mut confirm | MEKK3 confirm
C=COCCn1c(-c2nonc2N)nc2ccccc21 | – | – | – | – | – | 122 | – | – | –
COc1cnc(-c2ccccc2)nc1Oc1ccc(C(C)(C)C)cc1 | – | – | – | – | – | – | · | · | ·
CN(C)CCNc1ncnc2c1sc1nc(-c3ccccc3)c3c(c12)CCCC3 | – | 201.0 | 61.0 | – | – | – | 209.0 | – | –
COc1ccc(-c2n[nH]c(C)c2-c2cscn2)c(O)c1 | – | – | – | – | – | 133 | – | – | –
Clc1ccccc1/C=C/C=N/Nc1nc(N2CCOCC2)nc(N2CCOCC2)n1 | – | – | – | – | · | – | · | · | ·
N=c1oc2ccccc2cc1-c1nc(-c2ccc(Cl)cc2)cs1 | – | – | – | – | – | 128.0 | – | – | –
Cc1occc1-c1nnc(SCC(=O)c2c[nH]c3ccccc23)n1C | – | – | – | – | – | – | · | · | ·
COc1ccc2[nH]c3c(=O)n(CCCCCC(=O)NCCC(C)C)c(=S)[nH]c3c2c1 | – | – | – | – | – | – | · | · | ·
CCc1ccc(-c2nc(CN3CCC(C(=O)N4CCN(c5ccccn5)CC4)CC3)c(C)o2)cc1 | – | · | · | – | – | · | · | · | ·
COc1cc2nc(Nc3ccc(F)cc3)nc(N)c2cc1OC | – | – | – | – | – | – | · | · | ·
CCN1CCN(c2ncnc3sc(C)c(-c4ccccc4)c23)CC1 | – | – | – | – | – | – | · | · | ·
COc1cc2c(cc1OC)C(c1cccs1)N(C(=O)c1ccncc1)CC2 (centres undefined) | – | – | – | – | – | – | · | · | ·
Nc1ccccc1Nc1cc(-c2ccccc2)nn1-c1cccc(Cl)c1 | – | – | – | – | – | 141 | – | – | –
COc1ccc(-n2c(=O)c3ccccc3n(CC(=O)Nc3cccc(OC)c3)c2=O)cc1 | – | – | – | – | · | 50.0[inhibitor] | – | – | –
Cc1cccc(OCC(=O)Nc2ccc3c(c2)OCO3)c1C | – | 2.0[inhibitor] | – | – | – | 2.0[inhibitor] | – | – | –
CCCC(=O)Nc1nc2nc(-c3ccccc3)cc(-c3ccccc3)n2n1 | – | 0.0[inhibitor] | – | – | · | 0.0[inhibitor] | – | – | –
CCCn1nc2cc(C(=O)NC3CCCc4ccccc43)ccc2c1OCC (centres undefined) | – | – | – | – | – | – | · | · | ·
CCN(CC)C(=O)CSc1nnc(CNc2ccc(F)cc2)o1 | – | – | – | – | – | – | · | · | ·
CCOC(=O)C(NC(=O)CCl)(Nc1sc(C)c(CC)c1C#N)C(F)(F)F (centres undefined) | – | – | – | – | – | 147 | – | – | –
CSc1ccc(Cl)c(C(=O)OCC(=O)N2CCN(C(=O)c3ccco3)CC2)c1 | · | · | · | · | – | · | · | · | ·
COCCCNC(=O)c1ccc(Cn2c(=O)c3ccccc3n(Cc3ccc(C)cc3)c2=O)cc1 | – | – | – | – | – | 125.0 | – | – | –
O=C(Nc1ccnn1C1CCN(C(=O)CCc2ccc(F)cc2)CC1)C1CCOC1 (centres undefined) | – | – | – | – | – | – | · | · | ·
